Reference: PubChem BioAssay (NCI)
Values joined by “and” are separate entries in the source; they are usually repeats but may differ in a detail not shown here. Equal values may be shown once. Compounds without any hit were thinned out: in the full panel of roughly 83,000, 20% have a hit.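 Treatment: one concentration, 48 hours, 96-well format. Scoring: percent growth, with anything below 10 considered active.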 Active and inactive are the calls of the source.

Tested on: MCF7 breast
Assay: NCI-60 one-dose screen, 48 h (100 = growth as untreated, 0 = no growth, -100 = all killed)
Details: 10 µM unless noted

Compound	growth
COc1cc([C@H]2OC[C@H]3[C@@H]2CO[C@@H]3c2cc(OC)c3c(c2)OCO3)cc(OC)c1OC	18.5% [100 µM] (inactive) and 2.61% [100 µM] (active)
O=C1C=CC=C/C1=C1\N=C(c2ccccc2OCC(=O)c2ccc(Br)cc2)SS1	77.7% [100 µM] (inactive) and 77% [100 µM] (inactive)
Cc1ccc2c(sc(-c3ccc4c(c3)sc(-c3ccc5c(c3)sc(-c3ccc(N(C)C)cc3)[n+]5C)[n+]4C)[n+]2C)c1S(=O)(=O)O (tested in a mixture with another compound)	35.5% [100 µM] (inactive) and -81.2% [100 µM] (active)
O=C(O)COc1cc(-c2ccccc2F)nc2cc3c(cc12)OCO3	86.4% [100 µM] (inactive) and 58% [100 µM] (inactive)
COc1cc(C)c2c(c1C=O)Oc1c(c(C)c(O)c3c1C(O)OC3=O)OC2=O (stereo unspecified)	1.49% [100 µM] (active) and 87.3% [100 µM] (inactive)
O=C1NC(N/N=C\c2ccccc2)=N/C1=C/c1ccccc1	-46% [100 µM] (active) and -100% [100 µM] (active)
Cc1cc(N(CCC#N)CCC#N)ccc1/C=N/NC(=O)c1cc(Cl)ccc1O	43.8% [100 µM] (inactive) and 13.1% [100 µM] (inactive)
Cc1ccc2c(/C=C/c3ccc(N(C)C)cc3)ccc(C(C)C)cc1-2	57.7% [100 µM] (inactive) and 75.6% [100 µM] (inactive)
COc1ccc(-c2nc3ccccc3c(=S)n2OC(C)=O)cc1	8.58% [25 µM] (active) and -23% [25 µM] (active)
COC(=O)C1=CO[C@@H](OC2OC(CO)C(O)C(O)C2O)[C@H]2[C@@H](C)[C@@H](O)[C@@H](O)[C@@H]12 (stereo partly specified)	95.3% [100 µM] (inactive) and 91.8% [100 µM] (inactive)
O=C1NC(N/N=C\C(O)C(O)C(O)C(O)CO)=N/C1=C\c1ccc(Cl)cc1 (stereo unspecified)	58.4% [100 µM] (inactive) and 13.9% [100 µM] (inactive)
COC(=O)c1cc(C#N)[nH]c1-c1ccsc1	9.03% [100 µM] (active) and -89.1% [100 µM] (active)
CC(=N\N=C\c1ccccn1)/C(C)=N/N=C/c1ccccn1	76.4% [100 µM] (inactive) and 78.5% [100 µM] (inactive)
O=C(CCc1ccc(O)c(O)c1)c1ccc(O)c(O)c1O	-69.8% [100 µM] (active) and -72.6% [100 µM] (active)
C[N+](C)(CCNC(=O)c1cccc2cc3ccccc3nc12)Cc1ccc([N+](=O)[O-])s1	37.1% [25 µM] (inactive) and 55.9% [25 µM] (inactive)
CCCCCCSC[C@H](OC(C)=O)[C@@H](OC(C)=O)[C@@H](OC(C)=O)[C@@H](COC(C)=O)OC(C)=O	28.8% [100 µM] (inactive) and 79.7% [100 µM] (inactive)
